Test results: PubChem BioAssay (NCI)
Values joined by “and” are separate entries in the source; they are usually repeats but may differ in a detail not shown here. Identical values can stand only once. The panel holds about 79,000 compounds, 15% with a hit somewhere; the sample as a whole holds those more often. More than one record can exist for a structure, and the calls need not agree. Active and inactive are the calls of the source. Cut-off read from the data, not from the text of the source: active = growth inhibition above about 70%; inactive = the rest.

How the values were obtained:
[1] = NCI Yeast Anticancer Drug Screen. Data for the rad50 strain (AID 155);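 note: 0% = growth of vehicle-only cultures of the same strain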; conditions: S. cerevisiae rad50 strain growth inhibition, stronger effect = higher value
Summary of the method: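 Genetically altered yeast (DNA repair pathway); compound treatment; growth inhibition vs vehicle ctrl.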

[2] = NCI Yeast Anticancer Drug Screen. Data for the mec2-1 strain (AID 157); conditions: S. cerevisiae mec2-1 strain, stronger effect = higher value
Summary of the method: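 Growth inhibition is read against vehicle-treated controls after compound exposure of the mec2-1 yeast strain, which is defective in DNA damage repair or cell cycle control.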

[3] = NCI Yeast Anticancer Drug Screen. Data for the sgs1 mgt1 strain (AID 161);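 note: 0% = growth of cultures given vehicle only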; conditions: S. cerevisiae sgs1 mgt1 strain, stronger effect = higher value
Summary of the method: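 Compounds are added to genetically altered yeast, and growth is compared with cultures given vehicle alone to give percent inhibition.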

[4] = NCI Yeast Anticancer Drug Screen. Data for the cln2 rad14 strain (AID 165);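 note: 0% = growth equal to vehicle treated cultures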; conditions: S. cerevisiae cln2 rad14 strain, stronger effect = higher value
Summary of the method: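 Growth inhibition, relative to vehicle-treated controls, is the read-out. The test organism is a yeast strain with defined genetic alterations, cln2 rad14.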

[5] = NCI Yeast Anticancer Drug Screen. Data for the bub3 strain (AID 167); conditions: S. cerevisiae bub3 mutant strain, stronger effect = higher value
Summary of the method: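 Yeast carrying a defined mutation is treated with each compound, and growth is compared with that of vehicle-exposed cells to give inhibition.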

[6] = NCI Yeast Anticancer Drug Screen. Data for the mlh1 rad18 strain (AID 175); conditions: S. cerevisiae mlh1 rad18 strain growth inhibition, stronger effect = higher value
Summary of the method: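 Cells of a genetically altered yeast strain, deficient in DNA damage repair, were treated with compound. Their growth was then compared with that of vehicle-treated cultures to give inhibition.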

[7] = at 5.0 µM (retest, dose inferred, filed as 0.5)
[8] = at 50.0 µM (retest, dose inferred, filed as 5.0)

Measured: growth inhibition

CN1CCN(c2ccc([N+](=O)[O-])c3no[n+]([O-])c23)CC1
52% (inactive) and 81% (active): [2]; [7]
72% (active) and 46% (inactive): [4]; [7]
inactive: [5]; [7] 45% and 65%
active: [1]; [7] 96% and 97% | [1]; [8] 99% | [1]; at 50.0 µM 99.2% and 89.8% | [2]; [8] 99% | [2]; at 50.0 µM 97.5% and 93% | [3]; [7] 82% and 93% | [3]; [8] 99% | [3]; at 50.0 µM 98.8% and 91.3% | [4]; [8] 97% and 98% | [4]; at 50.0 µM 92.7% and 84.6% | [5]; [8] 99% and 97% | [5]; at 50.0 µM 98.2% and 91.5% | [6]; [7] 94% and 97% | [6]; [8] 99% | [6]; at 50.0 µM 94.2% and 90.2%

O=C(CI)c1ccc[nH]1
inactive: [1]; [7] 65%
active: [1]; [8] 99% | [1]; at 50.0 µM 99.3% | [2]; [7] 79% | [2]; [8] 99% | [2]; at 50.0 µM 99.3% | [3]; [7] 74% | [3]; [8] 99% | [3]; at 50.0 µM 99.5% | [4]; [7] 96% | [4]; [8] 99% | [4]; at 50.0 µM 99.2% | [5]; [7] 97% | [5]; [8] 97% | [5]; at 50.0 µM 99.4% | [6]; [7] 74% | [6]; [8] 97% | [6]; at 50.0 µM 99.3%

[O-][n+]1onc2ccccc21
active: [1]; [8] 99% | [1]; at 50.0 µM 98.3% | [2]; [8] 99% | [3]; [8] 99% | [4]; [8] 99% | [4]; at 50.0 µM 97.7% | [5]; [8] 99% | [6]; [8] 99% | [6]; at 50.0 µM 98.2%
inactive: [1]; [7] 47% | [2]; [7] 30% | [2]; at 50.0 µM 52% | [3]; [7] 29% | [3]; at 50.0 µM 49.9% | [4]; [7] 34% | [5]; [7] 38% | [5]; at 50.0 µM 46.7% | [6]; [7] 63%

O=[N+]([O-])c1ccc([Se]CCBr)c([N+](=O)[O-])c1
inactive: [1]; [7] 5% | [1]; [8] 36% | [1]; at 50.0 µM 38.4% | [2]; [7] 1% | [2]; [8] 23% | [2]; at 50.0 µM 41% | [3]; [7] 5% | [3]; at 50.0 µM 18.2% | [4]; [7] 2% | [4]; at 50.0 µM 15.8% | [5]; [7] -2% | [5]; at 50.0 µM 30.2% | [6]; [7] 10% | [6]; at 50.0 µM 19.8%
active: [3]; [8] 95% | [4]; [8] 88% | [5]; [8] 90% | [6]; [8] 96%

O=P(CP(=O)(c1ccccc1)c1ccccc1)(c1ccccc1)c1ccccc1.[CH3][Sn]([CH3])([Cl])[Cl]
active: [2]; at 50.0 µM 89.3%
inactive: [1]; [7] 6% | [1]; [8] 27% | [1]; at 50.0 µM 21.4% | [2]; [7] 21% | [2]; [8] 9% | [3]; [7] 5% | [3]; [8] 8% | [3]; at 50.0 µM 22.9% | [4]; [7] 3% | [4]; [8] -12% | [4]; at 50.0 µM 8.35% | [5]; [7] 0% | [5]; [8] 8% | [5]; at 50.0 µM 4.25% | [6]; [7] 2% | [6]; [8] 15% | [6]; at 50.0 µM 19.4%

CC[N-]c1nnnn1CC.[Au+].c1ccc([PH+](c2ccccc2)c2ccccc2)cc1
active: [1]; [7] 99% | [1]; [8] 98% | [1]; at 50.0 µM 97.8% | [2]; [7] 99% | [2]; [8] 98% | [2]; at 50.0 µM 98.4% | [3]; [7] 99% | [3]; [8] 98% | [3]; at 50.0 µM 97.7% | [4]; [7] 97% | [4]; [8] 96% | [4]; at 50.0 µM 97.2% | [5]; [7] 99% | [5]; [8] 98% | [5]; at 50.0 µM 97.8% | [6]; [7] 99% | [6]; [8] 97% | [6]; at 50.0 µM 97.2%

CC(C)CCC[C@@H](C)[C@H]1CC[C@H]2[C@@H]3CC[C@H]4C[C@H](NCCCl)CC[C@]4(C)[C@H]3CC[C@]12C
inactive: [1]; [7] 28% | [1]; [8] 36% | [1]; at 50.0 µM 52% | [2]; [7] 15% | [2]; [8] 26% | [2]; at 50.0 µM 43.6% | [3]; [7] 40% | [3]; [8] 68% | [3]; at 50.0 µM 49.1% | [4]; [7] 28% | [4]; [8] 7% | [4]; at 50.0 µM 51% | [5]; [7] 45% | [5]; [8] 49% | [5]; at 50.0 µM 42.2% | [6]; [7] 22% | [6]; [8] 27% | [6]; at 50.0 µM 55%

N#CC(C#N)=Cc1cccc([N+](=O)[O-])c1
-24.4% (inactive) and 99.2% (active): [3]; at 50.0 µM
-27.9% (inactive) and 97.8% (active): [6]; at 50.0 µM
-8.45% (inactive) and 99.5% (active): [5]; at 50.0 µM
inactive: [1]; [7] 42% | [2]; [7] 29% | [3]; [7] 13% | [4]; [7] 1% | [4]; [8] 28% | [5]; [7] 9% | [6]; [7] 33%
active: [1]; [8] 89% | [2]; [8] 92% | [3]; [8] 84% | [5]; [8] 76% | [6]; [8] 92%
-11.1% (inactive) and 90.8% (active): [2]; at 50.0 µM
-15.1% (inactive) and 98.2% (active): [1]; at 50.0 µM
-4.8% (inactive) and 93.7% (active): [4]; at 50.0 µM

CC(=O)OC1CCC2(C)C3=C(CCC2C1(C)C)C1(C)CCC(C(C)CCC2NC2(C)C)C1(C)CC3 (configuration not stated)
inactive: [1]; [7] -22% | [1]; at 50.0 µM 22.6% | [2]; [7] 3% | [2]; [8] 66% | [2]; at 50.0 µM 2.5% | [3]; [7] 23% | [4]; [7] 2% | [4]; [8] 23% | [4]; at 50.0 µM -29.1% | [5]; [7] -1% | [5]; at 50.0 µM 10.8% | [6]; [7] 6% | [6]; at 50.0 µM 11.2%
active: [1]; [8] 86% | [3]; [8] 98% | [3]; at 50.0 µM 95.8% | [5]; [8] 79% | [6]; [8] 84%
